Source: PubChem
Sampled rows, rich in hits. Any-hit rate of the full collection: about 10%.
ALOX12 inhib = 12-hLO (ALOX12) enzyme inhibition; purified 12-hLO, xylenol orange hydroperoxide absorbance; Potency, µM (doses to about 57.1 µM), for inactives: at the top dose activity change, negative = inhibition, hits mostly inhibitors; P18054; hit rate 0.12% among 150,000; active = well fitted inhibition curve with a large enough effect; inconclusive = small, poorly fitted or top-dose-only effect; note: potency is the fitted concentration of half-maximal effect; nearly all actives have a fitted effect of over 55% in size
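Lipoxygenase turnover measured by absorbance at 573 and 405 nm after Fe-XO development. Human 12hLO 150 nM, arachidonate 40 uM, pH 7.0 Hepes buffer with detergent; 15 min compound preincubation, 30 min reaction.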
HPGD block = blocks human HPGD enzyme activity. P15428. purified HPGD, NADH fluorescence kinetic, PGE2 substrate. Potency, µM, for the others: top-dose activity change, negative = inhibition, hits mostly inhibitors. hit rate 4.3% among 150,000. AID 894; note: potency is the fitted concentration of half-maximal effect
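20 nM HPGD preincubated 15 min at room temperature with compound in 50 mM Tris-HCl pH 8, 0.01% Tween 20. Started with 1 mM NAD+ and 30 uM prostaglandin E2; NADH fluorescence (360/450 nm) read 5 times over 30-s intervals, last minus first.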
PNC assembly inh = blocks assembly of the perinucleolar compartment | PC3M PTB-GFP, PNC prevalence imaging, 16 h; hits give low values | activity change (PNC), negative = inhibition, % at 10 µM | hit rate 3.1% among 140,000;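 active = readout at or below -70, meaning at least 70% loss of cells showing the perinucleolar compartment, a nuclear body marking cancer cells; inconclusive = readout between -30 and a set limit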;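 note: plate controls were DMSO wells for no effect and camptothecin positive control wells for full effect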
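Read-out is percentage of cells bearing a perinucleolar compartment, from automated 20x imaging of fixed, Hoechst-stained PC3M PTB-GFP cells. Cells were seeded 4 h, then exposed 16 h to compound (23 nl of library stock) in duplicate plates.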
Lamin A splicing = changes lamin A minigene splicing in HeLa cells | HeLa LMNA splicing GFP/RFP minigene ratio, 48 h | Potency, µM (series often up to 46.1 µM), for the others: top-dose ratio change, negative = inhibition, most hits filed as inhibitors | hit rate 0.01% among 200,000 | AID 1487; active = well fitted inhibition curve with a large enough effect in the signal ratio, with a control signal flat, not every such curve was filed as active; inconclusive = small, poorly fitted or top-dose-only effect, or effect the other way, or a change in a side signal; the % refers to the signal ratio; note: potency is the fitted concentration of half-maximal effect
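S3 HeLa stable clones carrying a lamin A-EGFP splicing minigene plus DsRed2 were seeded at 600 cells/well in Opti-MEM with 2% FBS, pin-dosed and incubated 48 h at 37°C. Acumen cytometry (488 nm) gave the GFP/RFP total-intensity ratio.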
ALDH1A1 inh = ALDH1A1 (human) enzyme inhibition; Purified ALDH1A1, NADH fluorescence, propionaldehyde substrate; hit rate 7.3% among 220,000; Potency, µM (series often up to 75.3 µM), inactives show at the top dose activity, negative = inhibition, usual class: inhibitors;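 note: potency is the fitted concentration of half-maximal effect; plate controls were no enzyme wells and a reference inhibitor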
Target sequence (P00352 whole entry, looked up): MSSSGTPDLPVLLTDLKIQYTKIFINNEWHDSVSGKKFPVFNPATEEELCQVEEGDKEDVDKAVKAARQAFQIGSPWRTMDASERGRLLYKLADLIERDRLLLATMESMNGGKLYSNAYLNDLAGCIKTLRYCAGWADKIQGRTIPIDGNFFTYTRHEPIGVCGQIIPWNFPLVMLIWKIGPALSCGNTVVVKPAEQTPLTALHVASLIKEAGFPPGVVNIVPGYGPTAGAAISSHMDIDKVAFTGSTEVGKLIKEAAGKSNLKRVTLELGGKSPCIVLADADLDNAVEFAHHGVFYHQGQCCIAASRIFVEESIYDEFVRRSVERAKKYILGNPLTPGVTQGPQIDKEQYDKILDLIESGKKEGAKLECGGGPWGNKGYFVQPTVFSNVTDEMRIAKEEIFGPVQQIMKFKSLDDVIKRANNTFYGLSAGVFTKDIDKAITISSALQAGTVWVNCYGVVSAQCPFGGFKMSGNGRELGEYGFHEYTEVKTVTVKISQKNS
An asterisk follows results filed as active; ? = inconclusive; / = no result shown; ! = a repeat was not active; [ ] = dose if it differs, or a comment. Unless noted, calls come from the whole dose curve; as a rule, active = well fitted inhibition curve with a large enough effect (not every such curve was filed as active); inconclusive = small, poorly fitted or top-dose-only effect, or another doubt; inactive = no such curve, though single readings can be large or run the other way. Unless noted, % is set by controls: 0 for no effect and ±100 for the full control effect.

SMILES | ALOX12 inhib | HPGD block | PNC assembly inh | Lamin A splicing | ALDH1A1 inh
CCC(C)N(C)Cc1cccc(C2(O)CCN(S(=O)(=O)c3ccc(F)c(C)c3)CC2)c1 (centres undefined) | 1% | 0% | -113* | ? | ?
COc1ccc(-n2cnc3cc(NS(=O)(=O)c4ccccc4)ccc32)cc1 | 3% | 11µM* | -5 | ? | ?
COc1ccc2nccc(SCC(=O)O)c2c1 | -3%[11.4 µM] | -12% | / | / | 5%[13.5 µM]
Cc1cc(C)nc(SCC(=O)N2CCOCC2)n1 | -2% | -11% | ? | 2% | 8%
C=CCNC(=O)/C(=C/c1cn(-c2ccccc2)nc1-c1cccc([N+](=O)[O-])c1)NC(=O)c1ccccc1 | -1% | / | 14 | -10% | 1µM*
COc1cccc(/C=N/NC(=O)c2cc(-c3ccc(C)cc3)n[nH]2)c1O | -3% | 40µM* | / | / | -1%
Cc1cc(C)n(-c2nc(C)c(C)c(=O)n2CC(=O)Nc2ccc(Cl)c(Cl)c2)n1 | / | / | / | 16%[46 µM] | /
S=C1NC=NC2N=CNC12 (centres undefined) | -13% | ? | / | ? | 2.2µM*
CC(/C=C/C(=O)c1ccc(C)cc1)=C\c1ccccc1 | -12% | -15% | -1 | 11% | -7%
COc1ccc(Nc2cc(C(=O)NCc3ccccc3OC)c3ccccc3n2)cc1 | / | / | / | -13%[46 µM] | /
CC1CCN(C(=O)C2CCC(CNS(=O)(=O)c3cccc4cccnc34)CC2)CC1 (centres undefined) | 3% | 0.89µM* | ? | -9% | ?
COc1cc(N=Nc2cccc(S(N)(=O)=O)c2)c2ccccc2c1N | ? | -12% | / | ? | 7.9µM*!
O=C(CSc1nncn1-c1cccnc1)N(c1ccccc1)c1ccccc1 | / | / | / | / | 16µM*
CCN(CC)CCCNC(=O)c1cc(Sc2nnc(C)s2)nc2ccccc12 | 4% | 28µM* | ? | ? | 2%
COc1ccc(CNC(=O)c2cc3c(=O)n(Cc4cccnc4)ccc3nc2C)cc1 | / | / | / | 5%[46 µM] | /
CCOC(=O)C1(C)/C(=N/Nc2ccc(Cl)cc2)C(=O)C(=O)N1c1ccccc1 (centres undefined) | ? | ? | ? | 15% | ?
Cc1ccc(CNc2nc3ccccc3n3c(C)nnc23)cc1 | / | / | / | -6%[46 µM] | /
CCCc1cc(C(=O)Nc2nccs2)cs1 | -28% | 10µM* | -26 | ? | ?
COc1ccc(N2CCN(C(=O)Cc3c(C(=O)O)c(C)cn3C)CC2)cc1 | / | / | / | -4%[46 µM] | /
CC(NC(=O)COC(=O)C1CSC2(C)CCC(=O)N12)C12CC3CC(CC(C3)C1)C2 (centres undefined) | / | / | / | / | 4.5µM*
Cc1ccc(C(=O)NNC(=S)NC(=O)COc2ccccc2)cc1 | -10% | -15% | ? | 0% | 18µM*
O=C(O)c1ccccc1C(=O)c1ccc(N2CCCC2)c([N+](=O)[O-])c1 | / | / | / | / | 0%
Cc1ccc2cccnc2c1NC(=S)NC(=O)c1ccccc1 | -25% | -20% | -30 | -2% | 28µM*
O=C(C#Cc1cccc([N+](=O)[O-])c1)c1ccccc1 | -25% | -16% | ? | -4% | 3.5µM*
O=C(Cc1ccccc1)Nc1nc2ccc(Cl)cc2c2nc(-c3ccco3)nn12 | 1% | ? | / | / | -19%
SMILES | ALOX12 inhib | HPGD block | PNC assembly inh | Lamin A splicing | ALDH1A1 inh
O=C1c2cccnc2C(=O)N1CO | 2% | -12% | 8 | 0% | 1%
c1cc(CSSCc2ccncc2)ccn1 | 0%[11.4 µM] | -14% | / | / | 4µM*
O=C(COC(=O)Cc1ccc(S(=O)(=O)N2CCOCC2)s1)Nc1ccc2c(c1)OCO2 | -27% | -12% | 5 | 11% | 20µM*
COc1ccc(NC(=O)Nc2cccs2)cc1OC | -19% | -7% | 10 | 6% | 22µM*
C(=N/Nc1ccccn1)/c1cccnc1 | -5%[11.4 µM] | -1% | / | / | 2%[13.5 µM]
O=C(Oc1ccccc1)C1O[C@@H]1c1ccccc1 (some centres undefined) | / | -5% | / | / | -7%
Cc1ccc(NC(=O)Cn2cccc2)cc1C | 4% | ? | 52 | 5% | -17%
COCCOC(=O)C1=C(C)NC(=O)N(C(C)=O)C1c1ccc(Cl)cc1 (centres undefined) | -2% | -10% | -7 | -7% | -7%
COCCN(C(=O)Nc1ccccc1)c1ccccc1C | -1% | -7% | -100* | -1% | 6%
O=C(CSCc1ccccc1Cl)NN=C1CCCCCC1 | -1% | -17% | ? | -2% | 22µM*
CCOC(=O)C1C(c2cc(OC)c(OC)c(OC)c2)NC(=S)NC1(O)C(F)(F)F (centres undefined) | -13% | 32µM* | ? | ? | ?
Clc1ccc(Cl)c2sc(N3CCCC3)nc12 | -8% | ? | -11 | ? | 10µM*
CN(C)C1C(=O)C(C(N)=O)C(=O)C2(O)C(=O)C3C(=O)c4c(O)ccc(Cl)c4C(O)C3CC12 (centres undefined) | -2%[0.00818 µM] | -20% | / | / | -7%
CC1(C)Cc2c(c(=S)nc(-c3ccccc3)n2CCO)CO1 | -3% | 35µM* | 2 | 24% | 25µM*
CCOC(=O)CCN1C(=O)[C@H]2[C@@H]3[C@H](O)C=CC(=O)[C@H]3CC[C@H]2C1=O | / | / | / | / | -2%[13.5 µM]
Nc1ccc(S(=O)(=O)Nc2ccccn2)cc1 | 3% | -12% | 17 | -6% | 1%
COc1cc(OC)c(OC)cc1/C=C/C(=O)c1ccc(NS(=O)(=O)c2ccc(C)cc2)cc1 | 0% | -27% | -23 | ? | -13%
Cc1ccc(NC(=O)CSc2n[nH]c(-c3ccc(F)cc3)n2)cc1F | / | / | / | -5%[46 µM] | /
O=[N+]([O-])c1cccc(/C=N\Nc2ccc3ccccc3n2)c1O | -7%[11.4 µM] | -11% | / | / | 1.6µM*
O=C1CC(c2ccco2)Cc2nc(NCC3CCCO3)ncc21 (centres undefined) | 0% | -6% | 29 | 6% | ?
CN1CCN(C(=O)c2ccc(COc3ccc(Cl)cc3Cl)cc2)CC1 | 2% | 2.8µM* | ? | -2% | 12%
COc1ccc(-c2csc(NC(=S)NC(=O)c3cccs3)n2)cc1OC | / | / | / | ? | 11µM*
CS(=O)(=O)Nc1ccc(C2=NN(C(=O)c3ccco3)C(c3cccc(F)c3)C2)cc1 (centres undefined) | / | / | / | ? | 14µM*
O=C(Nc1nc(-c2ccco2)c(-c2ccco2)s1)C1CC(=O)N(c2ccc3c(c2)OCCO3)C1 (centres undefined) | ? | ? | 0 | 11% | 1.1µM*
O=C(c1cccc(-c2ccc(O)cc2)c1)N1CCOCC1 | 3% | 16µM* | 18 | -7% | -5%
